# Results reported in PubChem BioAssay (EPA / NIEHS).
# Values joined by “and” are separate entries in the source; they are usually repeats but may differ in a detail not shown here. Equal entries are not always repeated. Some compounds were tested as several samples or in several runs, with calls that do not always agree. Active and inactive are the calls of the source. How the source made its calls: active means hit-call score of the fitted dose curve at least 0.9, where 1 is the maximum; inactive means score below 0.9.
# Test system: not listed separately
# Test: ATG_AP_2_CIS: Attagene CIS-FACTORIAL HepG2 Assay for human Activator Protein 2 (AP-2) (AID 2282932)
# Conditions: HepG2 AP-2 cis-reporter, Attagene transcription factor profiling; actives raise or lower the signal
# Procedure, shortened: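 Multiplexed mRNA reporter assay in HepG2: cis-regulated units report endogenous factor activity after 24 h treatment. Fluorescence from capillary electrophoresis of RT-PCR products gives the signal, with DMSO as baseline.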
Compound,outcome,AC50
CC(=O)OCC(COC(C)=O)OC(C)=O,inactive,–
Cc1ccc(C(C)(C)C)c(O)c1,inactive,–
CCCCC(CC)COC(=O)CCCCCCCC(=O)OCC(CC)CCCC (configuration not stated),inactive,–
S=c1[nH]c2ccccc2s1,inactive,–
CCCC(=O)O,inactive,–
O=C(NS(=O)(=O)/C=C/c1cccs1)c1ccc(F)cc1Br,inactive,–
O=C(O)c1cccnc1,inactive,–
COC(=O)[C@H]1[C@H]2C[C@@H]3c4[nH]c5cc(OC)ccc5c4CCN3C[C@H]2C[C@@H](OC(=O)c2cc(OC)c(OC)c(OC)c2)[C@@H]1OC,inactive,–
CC(C)(O)c1ccc(CNC(=O)c2cccnc2Oc2ccc(F)cc2)cc1,inactive,–
CC(C)COC(=O)CCCCC(=O)OCC(C)C,inactive,–
CN(C)CCCN(C)CCCN(C)C,inactive,–
O=C(O)CN(CC(=O)O)CC(=O)O,inactive,–
Oc1ccccc1O,inactive,–
CCCCOC(=O)CCCCC(=O)OCCCC,inactive,–
CC(N)=O,inactive,–
Cc1occc(=O)c1O,inactive,–
CC(=O)[C@@]1(O)CC[C@H]2[C@@H]3CCC4=CC(=O)CC[C@]4(C)[C@H]3CC[C@@]21C,inactive,–
NC=O,inactive,–
CC(=O)CC(c1ccccc1)c1c(O)c2ccccc2oc1=O (configuration not stated),inactive,–
CC1=C(C)S(=O)(=O)CCS1(=O)=O,inactive,–
CC(C)OC(=O)C(C)(C)Oc1ccc(C(=O)c2ccc(Cl)cc2)cc1,inactive,–
O=C(N[C@@H](c1ccccc1)[C@@H]1CCCCN1)c1cccc(C(F)(F)F)c1Cl,–,33 µM (active)
CCc1cc(C2=C(C(=O)O)N(c3ccccc3C(F)(F)F)S(=O)(=O)c3ccccc32)cc2c1OCO2,inactive,–
Oc1ccc(O)cc1,–,28.8 µM (active)
CC(=O)O[C@]1(C(C)=O)CC[C@H]2[C@@H]3C=C(Cl)C4=CC(=O)[C@@H]5C[C@@H]5[C@]4(C)[C@H]3CC[C@@]21C,inactive,173 µM (active) and 60.4 µM (active)
CC(C)c1cccc(C(C)C)c1NC(=O)NS(=O)(=O)c1cc(C(C)(C)O)co1,inactive,–
O=C(Oc1ccccc1)c1cccc(C(=O)Oc2ccccc2)c1,inactive,–
Cn1cnc2c1c(=O)[nH]c(=O)n2C,inactive,–
O=C1CCCCC1,inactive,–

# Test system: not listed separately
# Test: ATG_BRE_CIS: Attagene CIS-FACTORIAL HepG2 Assay for human Bone Morphogenetic Protein (BMP) Response Element (BRE) (AID 2282933)
# Conditions: HepG2 BMP response element reporter, Attagene transcription factor profiling; actives raise or lower the signal
# Procedure, shortened: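 After a 24 h chemical treatment, transiently transfected HepG2 cells were lysed for RNA; reporter transcripts were quantified by fluorescent RT-PCR and capillary electrophoresis, normalised to DMSO.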
Compound,outcome,AC50
CC(=O)OCC(COC(C)=O)OC(C)=O,inactive,–
Cc1ccc(C(C)(C)C)c(O)c1,inactive,–
CCCCC(CC)COC(=O)CCCCCCCC(=O)OCC(CC)CCCC (configuration not stated),inactive,–
S=c1[nH]c2ccccc2s1,–,7.98 µM (active)
CCCC(=O)O,inactive,–
O=C(NS(=O)(=O)/C=C/c1cccs1)c1ccc(F)cc1Br,inactive,–
O=C(O)c1cccnc1,inactive,–
COC(=O)[C@H]1[C@H]2C[C@@H]3c4[nH]c5cc(OC)ccc5c4CCN3C[C@H]2C[C@@H](OC(=O)c2cc(OC)c(OC)c(OC)c2)[C@@H]1OC,inactive,–
CC(C)(O)c1ccc(CNC(=O)c2cccnc2Oc2ccc(F)cc2)cc1,inactive,–
CC(C)COC(=O)CCCCC(=O)OCC(C)C,inactive,–
CN(C)CCCN(C)CCCN(C)C,inactive,–
O=C(O)CN(CC(=O)O)CC(=O)O,inactive,–
Oc1ccccc1O,inactive,–
CCCCOC(=O)CCCCC(=O)OCCCC,inactive,–
CC(N)=O,inactive,–
Cc1occc(=O)c1O,inactive,–
CC(=O)[C@@]1(O)CC[C@H]2[C@@H]3CCC4=CC(=O)CC[C@]4(C)[C@H]3CC[C@@]21C,inactive,–
NC=O,inactive,–
CC(=O)CC(c1ccccc1)c1c(O)c2ccccc2oc1=O (configuration not stated),inactive,–
CC1=C(C)S(=O)(=O)CCS1(=O)=O,inactive,–
CC(C)OC(=O)C(C)(C)Oc1ccc(C(=O)c2ccc(Cl)cc2)cc1,–,45.7 µM (active)
O=C(N[C@@H](c1ccccc1)[C@@H]1CCCCN1)c1cccc(C(F)(F)F)c1Cl,inactive,–
CCc1cc(C2=C(C(=O)O)N(c3ccccc3C(F)(F)F)S(=O)(=O)c3ccccc32)cc2c1OCO2,inactive,–
Oc1ccc(O)cc1,–,200 µM (active)
CC(=O)O[C@]1(C(C)=O)CC[C@H]2[C@@H]3C=C(Cl)C4=CC(=O)[C@@H]5C[C@@H]5[C@]4(C)[C@H]3CC[C@@]21C,inactive,30.1 µM (active) and 43.7 µM (active) and 33.4 µM (active)
CC(C)c1cccc(C(C)C)c1NC(=O)NS(=O)(=O)c1cc(C(C)(C)O)co1,inactive,–
O=C(Oc1ccccc1)c1cccc(C(=O)Oc2ccccc2)c1,inactive,–
Cn1cnc2c1c(=O)[nH]c(=O)n2C,inactive,–
O=C1CCCCC1,inactive,–

# Target: Retinoic acid receptor alpha (Homo sapiens) (UniProt P10276)
# Sequence (P10276 whole entry, looked up): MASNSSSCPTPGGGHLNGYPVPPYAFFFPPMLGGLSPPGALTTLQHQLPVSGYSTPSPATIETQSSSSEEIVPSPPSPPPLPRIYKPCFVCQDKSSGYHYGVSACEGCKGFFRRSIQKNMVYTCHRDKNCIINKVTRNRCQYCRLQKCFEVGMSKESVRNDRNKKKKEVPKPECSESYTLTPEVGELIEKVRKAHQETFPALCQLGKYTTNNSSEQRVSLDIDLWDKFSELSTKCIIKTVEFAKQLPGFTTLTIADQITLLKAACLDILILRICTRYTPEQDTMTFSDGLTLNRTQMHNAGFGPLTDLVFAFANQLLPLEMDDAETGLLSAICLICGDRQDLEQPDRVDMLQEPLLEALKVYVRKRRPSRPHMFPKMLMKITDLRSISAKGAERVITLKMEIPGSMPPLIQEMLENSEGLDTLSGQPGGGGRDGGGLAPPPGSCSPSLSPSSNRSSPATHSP
# Test: ATG_DR5_RAR_CIS: Attagene CIS-FACTORIAL HepG2 Assay for human Retinoic Acid Receptor Alpha (RARE), DR5 submotif (AID 2282934);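 on AC50: reporter responds to endogenous RAR alpha beta and gamma in HepG2 not RARA alone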
# Conditions: HepG2 Attagene cis-factorial RARE DR5 reporter, mRNA; actives raise or lower the signal
# Procedure, shortened: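 HepG2 cells transiently transfected with multiplexed reporter units; DR5 cis-element drives reporter through endogenous transcription factors. After 24 h dosing, reporter mRNA quantified by RT-PCR, fluorescent labeling, HpaI digestion and capillary electrophoresis; bidirectional fitting versus DMSO.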
Compound,outcome,AC50
S=c1[nH]c2ccccc2s1,inactive,–
CCCC(=O)O,inactive,–
O=C(NS(=O)(=O)/C=C/c1cccs1)c1ccc(F)cc1Br,inactive,–
CC(C)(O)c1ccc(CNC(=O)c2cccnc2Oc2ccc(F)cc2)cc1,inactive,–
CC(C)COC(=O)CCCCC(=O)OCC(C)C,inactive,–
O=C(O)CN(CC(=O)O)CC(=O)O,inactive,–
Oc1ccccc1O,inactive,–
CCCCOC(=O)CCCCC(=O)OCCCC,inactive,–
CC(N)=O,inactive,–
CC(=O)[C@@]1(O)CC[C@H]2[C@@H]3CCC4=CC(=O)CC[C@]4(C)[C@H]3CC[C@@]21C,inactive,–
NC=O,inactive,–
CC(C)OC(=O)C(C)(C)Oc1ccc(C(=O)c2ccc(Cl)cc2)cc1,inactive,–
O=C(N[C@@H](c1ccccc1)[C@@H]1CCCCN1)c1cccc(C(F)(F)F)c1Cl,–,20.9 µM (active)
Oc1ccc(O)cc1,inactive,–
CC(C)c1cccc(C(C)C)c1NC(=O)NS(=O)(=O)c1cc(C(C)(C)O)co1,inactive,–
O=C(Oc1ccccc1)c1cccc(C(=O)Oc2ccccc2)c1,inactive,–
Cn1cnc2c1c(=O)[nH]c(=O)n2C,inactive,–
